High-throughput results: PubChem, National Center for Advancing Translational Sciences (NCATS)
The full list was thinned out, with hits kept by preference.
Methyltransferases: Primary Screen for Target Class Profiling of Small Molecule Inhibitors of Methyltransferases | purified enzyme, MTase-Glo SAH luminescence; hits give low values | 3.9% of 25,000 active | calls only at 40 µM; call rule not given here
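Each enzyme was reacted with SAM and its substrate, with compounds tested once at 40 uM; SAH formed was read by MTase-Glo luminescence.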
The depositor's hits bear a star; i = inactive; + = active, no number; ! = not active in a repeat. On the % scale 0 is the no-effect control and ±100 the full control effect.

SMILES	Methyltransferases
CCCn1c(=O)c2ccc(C(=O)NC(C)CC)cc2n2c(=O)n(CC(=O)NCc3ccc(C)cc3)nc12 (centres undefined)	i
COc1ccc2cc3n(c2c1)CC(C)(C(=O)NC1CCCC1)N(Cc1ccccc1)C3=O (centres undefined)	i
CC1(COCC2CC2)COc2ccc(C(=O)Nc3cccc([S+](C)(=O)[O-])c3)cc2N1 (centres undefined)	i
COc1ccc(OC)c(CN2C(=O)c3ccc(-c4ccco4)n3CC2(C)C(=O)NCc2ccc(Cl)cc2)c1 (centres undefined)	i
COc1ccc(NC(=O)c2ccc3c(c2)N(C(=O)c2ccc(OC)cc2)CC3)cc1	i
Cc1ccccc1N1C(=O)c2cc3sccc3n2CC1(C)C(=O)NC1CCCCCC1 (centres undefined)	i
CC(C)N(CCCNC(=O)Nc1ccc(C(C)(C)C)cc1)C[C@H]1O[C@@H](n2ccc3c(N)ncnc32)[C@H](O)[C@@H]1O	+!
COc1ccccc1CNC(=O)C1c2c(n(C)c3ccccc23)SCC(=O)N1c1ccc(F)cc1F (centres undefined)	i
Clc1ccc(N2CCN(Cc3c[nH]c4ncccc34)CC2)cc1	i
COc1cc(Br)c(Nc2nc(-c3c(C)nc4ncccn34)cs2)c(Br)c1	i
COc1ccc(CN2C(=O)c3cc4ccc(OC)cc4n3CC2(C)C(=O)NC2CCCC2)cc1 (centres undefined)	i
O=C(NCC(F)(F)F)c1cn2cc(-c3ccc(C(F)(F)F)cc3)sc2n1	i
CC(=O)Nc1cccc(C(=O)NCc2nn(Cc3ccccc3)c3ccccc23)c1	i
O=c1ccc2ccc(O)c(O)c2o1	i
COc1cc(COC2OC(CO)C(O)C(O)C2O)cc(OC)c1O (centres undefined)	i
CC(C)Cn1c(=O)c2ccc(C(=O)NC3CCCC3)cc2n2c(=O)n(Cc3cccc(F)c3)nc12	i
CC1(C(=O)NC2CCCCCC2)Cn2c(ccc2-c2ccco2)C(=O)N1Cc1cccnc1 (centres undefined)	i
COc1cccc(CNC(=O)c2cc3n(n2)CC(C)(C(=O)NCc2ccc(F)cc2)N(C)C3=O)c1 (centres undefined)	i
CCCn1c(=O)c2cc(Cl)ccc2n2c(=O)n(CC(=O)Nc3cc(OC)cc(OC)c3)nc12	i
O=C1NC(=O)C(c2ccccc2[N+](=O)[O-])=C1Nc1ccc(O)c(Cl)c1	+
COc1ccc(NS(=O)(=O)c2cc3c(cc2C)n(C)c(=O)n3C)cc1	i
COc1ccc(NS(=O)(=O)c2cc3c(cc2Cl)n(C)c(=O)n3C)cc1	i
COc1ccc(-c2cnc3n[nH]c(-c4ccccc4C)c3n2)cn1	i
CC1(COc2ccc3c(c2)ncn3-c2ccc3cccc(N4CCC(N)CC4)c3n2)COC1	+
CC(NC(=O)CCc1nnc2n(Cc3ccccc3)c(=O)c3ccccc3n12)c1ccccc1 (centres undefined)	i
SMILES	Methyltransferases
CCCn1c(=O)c2ccc(C(=O)NC(C)CC)cc2n2c(SCC(=O)c3ccc(F)cc3)nnc12 (centres undefined)	i
COc1cccc(CN2C(=O)c3cc4ccccc4n3CC2(C)C(=O)NC2CCCCCC2)c1 (centres undefined)	i
CCC(C)NC(=O)c1ccc2c(=O)n(CC(C)C)c3nn(Cc4cccc(OC)c4)c(=O)n3c2c1 (centres undefined)	i
Cc1[nH]c(/C=C2\C(=O)Nc3ccc(S(=O)(=O)N(C)c4cccc(Cl)c4)cc32)c(C)c1C(=O)N1CCN(C)CC1	+
Oc1cc(O)cc(/C=C/c2ccc(O)c(O)c2)c1	+
CCc1cc2c(-c3ccccc3)cc(=O)oc2cc1OCc1cc(C(=O)OC)oc1C	i
CC(=O)OC/C(=C/C(=O)O)CC[C@@H]1C(CO)=CC[C@@H]2C(C)(C)CCC[C@@]12C	+
CNS(=O)(=O)CC1CCC(N(C)c2ncnc3[nH]ccc23)CC1 (centres undefined)	+
Cc1ccc(Cn2c(=O)c3ccccc3n3c(CCC(=O)NCC(C)c4ccccc4)nnc23)cc1 (centres undefined)	i
CCC(=O)Nc1cccc(Oc2nc(Nc3ccc(N4CCN(C)CC4)cc3OC)ncc2Cl)c1	i
COc1ccc(N2C(=O)c3cc(-c4cccs4)nn3CC2(C)C(=O)NC2CCCCC2)cc1 (centres undefined)	i
COc1cccc(CNC(=O)c2cc3n(n2)CC(C)(C(=O)NCc2ccc(C)cc2)N(C)C3=O)c1OC (centres undefined)	i
COc1ccc(-c2cc3n(n2)CC(C)(C(=O)NCc2ccccc2OC)N(CCc2cccs2)C3=O)cc1 (centres undefined)	i
CCC(NS(=O)(=O)c1cc(-n2cccn2)ccc1OC)C1CC(O)C1 (centres undefined)	i
CCn1c(=O)c(-c2ccc(-c3cncs3)cc2Cl)cc2cnc(Nc3ccc(N4CCN(C)CC4)cc3)nc21	i
COc1ccccc1CNC(=O)C1(C)Cn2c(cc3ccccc32)C(=O)N1Cc1cccc(F)c1 (centres undefined)	i
CCOc1ccc(N2C(=O)c3cc4occc4n3CC2(C)C(=O)NC2CCCC(C)C2C)cc1 (centres undefined)	i
CCn1cc(-c2ccnc3[nH]c(-c4cccc(CN(C)C)c4)cc23)c(-c2ccc(NC(=O)N(C)C)cc2)n1	+
Cc1ccc(C(=O)Cn2nc3n(CC(C)C)c(=O)c4ccc(C(=O)NC(C)C)cc4n3c2=O)cc1	i
Clc1cccc(-c2nnn3c2nc(NCc2ccc4c(c2)OCO4)c2ccccc23)c1	i
Cc1ccc(NC(=O)Cn2nc3n(CCC(C)C)c(=O)c4ccccc4n3c2=O)c(Cl)c1	i
Clc1ccc(C2(c3ccc(-c4cn[nH]c4)cc3)CCNCC2)cc1	+
OCCCNc1cc(-c2ccnc(Nc3cccc(Cl)c3)n2)ccn1	+
O=c1c2ccccc2nc(SCc2ccccc2Cl)n1CCN1CCOCC1	i
CC1=CC(=O)CC(C)(C)[C@@]1(O)/C=C/C(C)O[C@@H]1O[C@H](CO)[C@@H](O)[C@H](O)[C@H]1O (some centres undefined)	i
SMILES	Methyltransferases
CC(C)Cn1c(=O)c2ccc(C(=O)NC(C)C)cc2n2c(SCC(=O)NCc3ccccc3)nnc12	i
Cc1ccccc1CN1C(=O)c2cc(-c3ccccc3)nn2CC1(C)C(=O)NCc1ccccc1 (centres undefined)	i
CCN1C(=O)c2cc(C(=O)N3CCN(c4ccccc4F)CC3)nn2CC1(C)C(=O)NC1CCCC1 (centres undefined)	i
CSc1cccc(NC(=O)N2CCn3cccc3C2C(C)C)c1 (centres undefined)	i
CC(CN1C(=O)c2cc3sccc3n2CC1(C)C(=O)NC1CCCCC1)c1ccccc1 (centres undefined)	i
c1ccc2c(CCNc3ccc(Nc4ccncc4)cc3)c[nH]c2c1	+
c1cc(NC2CCNCC2)nc(-c2cnc3ccccn23)c1	+
CCOc1ccc(-c2cc(NC(=O)c3c(F)cccc3F)c(C(=O)O)s2)cc1	+
